Several values for one entry are separate records, joined by “and”; a condition that tells them apart may be missing. Equal values may be shown once. Records with an inconclusive call do not appear. Where a call stands in place of a potency, no number is given. Values without a mark were called inactive. Activity calls are given as the source filed them. The call rests on the fitted dose curve; in most records, active means well fitted cell-killing curve with a large enough effect in the repeat runs; inconclusive means weak or mixed curves, or effect the other way; inactive means flat fitted curve, though single readings scatter.
Experiments:
[1] = cAMP Responsive Elements (CRE) small molecule antagonists, cell-based qHTS assay: qHTS cell viability counter screen (AID 2060913); details: CRE-bla HEK293T viability, CellTiter-Glo luminescence, 5 h; series mostly up to 92.4 µM; further: nearly all actives have a fitted effect of over 40% in size
In short: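 Viability of NKH477-stimulated (0.25 uM final) CRE-bla HEK293T cells is measured by CellTiter-Glo luminescence following 3 hrs compound exposure at 37 C.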

[2] = cAMP Responsive Elements (CRE) small molecule agonists, cell-based qHTS assay: qHTS cell viability counter screen (AID 2060914); details: CRE-bla HEK293T viability, CellTiter-Glo luminescence, 5 h; series mostly up to 92.4 µM; further: nearly all actives have a fitted effect of over 50% in size
In short: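 Cytotoxicity was measured as ATP luminescence (CellTiter-Glo, 30 min at room temperature) in the same wells as the CRE-bla FRET read-out. HEK293T CRE-bla cells had 3 h compound exposure at 37C/5% CO2.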
Potency means the concentration at half of the fitted maximal effect.

| SMILES | Potency [1] | Potency [2] | viability change, negative = cytotoxic [1] | activity change, negative = cytotoxicity [2] |
| --- | --- | --- | --- | --- |
| NNc1ccccc1 | inactive | inactive |  |  |
| CC(=O)[O][Sn]([c]1ccccc1)([c]1ccccc1)[c]1ccccc1 | 6.11 µM (active) | 30.6 µM (active) |  |  |
| O=P(OCC(Br)CBr)(OCC(Br)CBr)OCC(Br)CBr (stereo not given) | inactive | inactive |  |  |
| c1cncc([C@@H]2CCCCN2)c1 | inactive | inactive |  |  |
| O=C(Cl)C(Cl)Cl | inactive | inactive |  |  |
| CCN(Cc1ccc(Cl)nc1)/C(=C/[N+](=O)[O-])NC | inactive | inactive |  |  |
| CN1CCc2cc3c(cc2C1O)OCO3 (stereo not given) | inactive | inactive |  |  |
| CC(C)OS(C)(=O)=O | inactive | inactive |  |  |
| Clc1nc(Cl)nc(Cl)n1 | inactive | inactive |  |  |
| CCN1CCCC1CNC(=O)C(O)(c1ccccc1)c1ccccc1 (stereo not given) | inactive | inactive |  |  |
| CCC1(c2ccc(N)cc2)CCC(=O)NC1=O (stereo not given) | inactive | inactive |  |  |
| CN(C)CCc1c[nH]c2cccc(OP(=O)(O)O)c12 | inactive | inactive |  |  |
| C[N+]1(CCC(C(N)=O)(c2ccccc2)c2ccccc2)CCCCC1 | inactive | inactive |  |  |
| CCCCCCCCCCCC(=O)O | inactive | inactive |  |  |
| c1ccc2cc3c(cc2c1)-c1cccc2cccc-3c12 | inactive | inactive |  |  |
| CCOP(=S)(OCC)Oc1cc(-c2ccccc2)on1 | inactive | inactive |  |  |
| COc1cc(OC)nc(Oc2cccc(Oc3nc(OC)cc(OC)n3)c2C(=O)O)n1 | inactive | inactive |  |  |
| CCC[CH2][Sn]([CH2]CCC)([CH2]CCC)[O]C(=O)c1ccccc1 | 5.7 µM (active) | 5.45 µM (active) |  |  |
| O=[N+]([O-])c1cccc2ccccc12 | inactive | inactive |  |  |
| CCCCCCCCCCOC(=O)c1ccccc1C(=O)OCCCCCCCCCC | inactive | inactive |  |  |
| Cc1nc(N(C)C)nc(OC(=O)N(C)C)c1C | inactive | inactive |  |  |
| CCSCc1ccccc1OC(=O)NC | inactive | inactive |  |  |
| CCS(=O)(=O)C(C)(C)S(=O)(=O)CC | inactive | inactive |  |  |
| N#Cc1ccc(O)cc1 | inactive | inactive |  |  |

| SMILES | Potency [1] | Potency [2] | viability change, negative = cytotoxic [1] | activity change, negative = cytotoxicity [2] |
| --- | --- | --- | --- | --- |
| c1ccc2c(c1)Oc1ccccc1O2 | inactive | inactive |  |  |
| FC(F)(F)c1ccc(Cl)cc1 | inactive | inactive |  |  |
| CC(C)N(C(=O)CCl)c1ccccc1 | inactive | inactive |  |  |
| ClC1=C(Cl)C2(Cl)C(CBr)CC1(Cl)C2(Cl)Cl (stereo not given) | inactive | inactive |  |  |
| CC1=C(C(=O)Nc2ccccc2)S(=O)(=O)CCO1 | inactive | inactive |  |  |
| CNC(=O)Oc1cccc2c1OC(C)(C)C2 | inactive | inactive |  |  |
| COC(=O)c1ccccc1S(=O)(=O)NC(=O)Nc1nc(C)cc(C)n1 | inactive | inactive |  |  |
| O=C(C(Cl)(Cl)Cl)C(Cl)(Cl)Cl | inactive | inactive |  |  |
| N#C/C(N)=C(/N)C#N | inactive | inactive |  |  |
| Nc1c(Oc2ccccc2)cc(O)c2c1C(=O)c1ccccc1C2=O | inactive | inactive |  |  |
| CCCCCC[N+](=O)[O-] | inactive | inactive |  |  |
| CCN(CC)c1ccccc1 | inactive | inactive |  |  |
| CC(Cl)(Cl)Cl | inactive | inactive |  |  |
| CNC(=O)CSP(=O)(OC)OC | inactive | inactive |  |  |
| CCCCCCCCCCCCOS(=O)(=O)O | inactive | inactive |  |  |
| O=C(O)C(F)(F)C(F)(F)C(F)(F)C(F)(F)C(F)(F)C(F)(F)C(F)(F)C(F)(F)C(F)(F)C(F)(F)F | inactive | inactive |  |  |
| COc1ccc(C(O)(c2cncnc2)C2CC2)cc1 (stereo not given) | inactive | inactive |  |  |
| CC[C@]1(O)CC[C@H]2[C@@H]3CCC4=CCCC[C@@H]4[C@H]3CC[C@@]21C | inactive | inactive |  |  |
| ClC1=C(Cl)C2(Cl)C3C(Cl)C(Cl)CC3C1(Cl)C2(Cl)Cl (stereo not given) | 60.9 µM (active) | 54.5 µM (active) |  |  |
| O=C(Cl)c1ccccc1 | inactive | inactive |  |  |
| O=C(O)CCl | inactive | inactive |  |  |
| CO[C@@H]1[C@H](OC(=O)NC(=O)CCl)CC[C@]2(CO2)[C@H]1[C@@]1(C)O[C@@H]1CC=C(C)C |  |  | 9.39% [at 18.9 µM] | 13.5% [at 18.9 µM] |
| CCc1cccc(CC)c1N(COC)C(=O)CCl | inactive | inactive |  |  |
| O=C(CCCN1CCC(n2c(=O)[nH]c3ccccc32)CC1)c1ccc(F)cc1 | inactive | inactive |  |  |

| SMILES | Potency [1] | Potency [2] | viability change, negative = cytotoxic [1] | activity change, negative = cytotoxicity [2] |
| --- | --- | --- | --- | --- |
| COP(=O)(CCC(=O)NCO)OC | inactive | inactive |  |  |
| C[C@H](CN1CCOCC1)C(C(=O)N1CCCC1)(c1ccccc1)c1ccccc1 | inactive | inactive |  |  |
| CCCSP(=O)(OCC)Oc1ccc(Br)cc1Cl (stereo not given) | inactive | inactive |  |  |
| Clc1cc(Cl)c(Cl)c(Cl)c1 | inactive | inactive |  |  |
| CCC(C)c1ccc(O)cc1 (stereo not given) | inactive | inactive |  |  |
| O=C(Nc1ccccc1)N(Cc1ccc(Cl)cc1)C1CCCC1 | inactive | inactive |  |  |
| CCC(C)(CC)c1cc(NC(=O)c2c(OC)cccc2OC)on1 | inactive | inactive |  |  |
| Nc1ccc([N+](=O)[O-])cc1Cl | inactive | inactive |  |  |
| COC(=O)Nc1cccc(OC(=O)Nc2cccc(C)c2)c1 | inactive | inactive |  |  |
| C1CN2CCC1CC2 | inactive | inactive |  |  |
| CC(C)(O)C(Cl)(Cl)Cl | inactive | inactive |  |  |
| Cn1cc(-c2ccccc2)c(=O)c(-c2cccc(C(F)(F)F)c2)c1 | inactive | inactive |  |  |
| O=C1OC(=O)C2C1C1(Cl)C(Cl)=C(Cl)C2(Cl)C1(Cl)Cl (stereo not given) | inactive | inactive |  |  |
| CC(C)(C)C(O)(CCc1ccc(Cl)cc1)Cn1cncn1 (stereo not given) | inactive | inactive |  |  |
| Oc1ccc([C@H]2CNCc3c2ccc(O)c3O)cc1O | inactive | inactive |  |  |
| CCOP(=S)(OCC)Oc1ccc2c(C)c(Cl)c(=O)oc2c1 | inactive | inactive |  |  |
| Clc1ccccc1N1CCNCC1 | inactive | inactive |  |  |
| O=c1ccc(=O)[nH][nH]1 | inactive | inactive |  |  |
| CSC(C)(C)/C=N/O | inactive | inactive |  |  |
| O=C(O)COc1ccc(Cl)cc1 | inactive | inactive |  |  |
| CCOS(C)(=O)=O | inactive | inactive |  |  |
| O=C(CCl)c1ccccc1 | inactive | inactive |  |  |
| NC1(c2ccccc2)CCCCC1 | inactive | inactive |  |  |
| O=S(=O)(O)F | inactive | inactive |  |  |

| SMILES | Potency [1] | Potency [2] | viability change, negative = cytotoxic [1] | activity change, negative = cytotoxicity [2] |
| --- | --- | --- | --- | --- |
| BrCC1CO1 (stereo not given) | inactive | inactive |  |  |
| O=c1[nH]c2cc(Cl)ccc2n1C1CCNCC1 | inactive | inactive |  |  |
| COP(=S)(OC)Oc1c(Cl)cc(C)cc1Cl | inactive | inactive |  |  |
| Clc1ccc(-c2ccc(Cl)c(Cl)c2Cl)c(Cl)c1Cl | inactive | inactive |  |  |
| CCCCCCC(=O)CCCCCC/C=C/C[C@@H](O)[C@H](O)[C@@](N)(CO)C(=O)O |  |  | 2.93% [at 18.9 µM] | -1.02% [at 18.9 µM] |
| O=C(NC(=O)c1cc(F)c(F)cc1Cl)Nc1cc(F)ccc1N1CCC(C(=O)O)CC1 | inactive | inactive |  |  |
| Oc1c(Cl)cccc1Cl | inactive | inactive |  |  |
| Cc1c([N+](=O)[O-])c(C)c([N+](=O)[O-])c(C(C)(C)C)c1[N+](=O)[O-] | inactive | inactive |  |  |
| CN(CCCC(=O)c1cccnc1)N=O | inactive | inactive |  |  |
| C[C@H]1O[C@H](OC2[C@@H](O)[C@@H](O)C(O)[C@H](O)[C@H]2O)[C@@H](N)C[C@@H]1N=C(N)C(=O)O (stereo not given in full) | inactive | inactive |  |  |
| CC(Oc1ccc(Oc2ncc(C(F)(F)F)cc2Cl)cc1)C(=O)O (stereo not given) | inactive | inactive |  |  |
| Nc1cccnc1 | inactive | inactive |  |  |
| c1ccc(C2CO2)cc1 (stereo not given) | inactive | inactive |  |  |
| C=C(C#N)CCC#N | inactive | inactive |  |  |
| CC(=O)C1CCOC1=O (stereo not given) | inactive | inactive |  |  |
| ClCc1ccccc1 | inactive | inactive |  |  |
| CCOP(=S)(OCC)SCCS(=O)(=O)CC | inactive | inactive |  |  |
| CCN(CC)CCOC(=O)C(C)(c1ccccc1)c1ccccc1 | inactive | inactive |  |  |
| CNC(C)(C)Cc1ccccc1 | inactive | inactive |  |  |
| Cc1cccc(N=Nc2ccc(N(C)C)cc2)c1 | inactive | inactive |  |  |
| CCc1ccc(C(=O)NN(C(=O)c2cc(C)cc(C)c2)C(C)(C)C)cc1 | inactive | inactive |  |  |
| [N-]=[N+]=[N-] | inactive | inactive |  |  |
| CCOP(=O)(OCC)SCCSCC | inactive | inactive |  |  |
| NCCCNCCCN | inactive | inactive |  |  |

| SMILES | Potency [1] | Potency [2] | viability change, negative = cytotoxic [1] | activity change, negative = cytotoxicity [2] |
| --- | --- | --- | --- | --- |
| CC(NC(C)(C)C)C(=O)c1cccc(Cl)c1 (stereo not given) | inactive | inactive |  |  |
| CCCCn1cc[n+](C)c1C | inactive | inactive |  |  |
| O=Cc1cccc(Oc2ccccc2)c1 | inactive | inactive |  |  |
| CN1CCC(N(Cc2ccccc2)c2ccccc2)CC1 | inactive | inactive |  |  |
| O=S(=O)(O)C(F)(F)C(F)(F)C(F)(F)C(F)(F)C(F)(F)C(F)(F)C(F)(F)C(F)(F)F | inactive | inactive |  |  |
| C(CCOCC1CO1)COCC1CO1 (stereo not given) | inactive | inactive |  |  |
| c1cc2c3c(cccc3c1)CC2 | inactive | inactive |  |  |
| CCC1COC(Cn2cncn2)(c2ccc(Cl)cc2Cl)O1 (stereo not given) | inactive | inactive |  |  |
| CCCCCCC[CH2][Sn]([Cl])([Cl])[CH2]CCCCCCC | inactive | inactive |  |  |
| NC(=O)CS(=O)C(c1ccccc1)c1ccccc1 (stereo not given) | inactive | inactive |  |  |
| CCCOC(=O)c1ccccc1C(=O)OCCC | inactive | inactive |  |  |
| Cc1ccc(N)cc1N | inactive | inactive |  |  |
| CC(C)[C@]12CC(=O)[C@H](C)[C@H]1C2 | inactive | inactive |  |  |
| CCC(=O)O[C@H]1CC[C@H]2[C@@H]3CCC4=CC(=O)CC[C@]4(C)[C@H]3CC[C@]12C | inactive | inactive |  |  |
| CNC(=O)O/N=C(/CSC)C(C)(C)C | inactive | inactive |  |  |
| O=C(O)c1ccc(=O)[nH]c1 | inactive | inactive |  |  |
| CCCn1cc[n+](C)c1 | inactive | inactive |  |  |
| Cc1ccc([N+](=O)[O-])cc1C | inactive | inactive |  |  |
| COP(=S)(OC)Oc1cc(Cl)c(I)cc1Cl | inactive | inactive |  |  |
| NCC(CC(=O)O)c1ccc(Cl)cc1 (stereo not given) |  |  | -0.747% [at 0.349 µM] | -9.73% [at 0.349 µM] |
| CNC(=O)Oc1cccc2c1OC(C)(C)O2 | inactive | inactive |  |  |
| CC(=O)[O][Hg][c]1ccccc1 | 12.1 µM (active) and 12.2 µM (active) and 16.8 µM (active) | 10.8 µM (active) and 13.7 µM (active) |  |  |
| O=[N+]([O-])c1ccc(Cl)c(Cl)c1 | inactive | inactive |  |  |
| C[C@H]1[C@@H]2Cc3ccc(O)cc3[C@@]1(C)CCN2C | inactive | inactive |  |  |

Reference: PubChem BioAssay (Tox21)
